Experiment [1] in a line: qHTS for Inhibitors of Plasmodium falciparum (GB4) proliferation (AID 504315). Further: nearly all actives have a fitted effect of over 50% in size. Summed up: (§1)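 Erythrocytes infected with P. falciparum line (0.3% parasitemia, 2.5% hematocrit final) incubated with compounds 72 h at 37 °C, 5% CO2; SYBR Green lysis buffer added, fluorescence read next day. Normalized to 0.29 uM artemisinin and DMSO.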
(In general: Quantitative high-throughput screening tests each substance at several concentrations.)

The nature of experiment [2]: qHTS for Inhibitors of Plasmodium falciparum (CP250) proliferation (AID 504320). A digest of the protocol:
as §1

In experiment [3] the target is Atrial natriuretic peptide receptor 1 (Homo sapiens) (UniProt P16066). The experiment can be described thus: Natriuretic polypeptide receptor (hNpr1) antagonism - Pilot CMLD screen (AID 1347052; calls by dose curve;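 further: cGMP level read as GloSensor luciferase luminescence after agonist stimulation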).
A short description of experiment [4]: qHTS for Inhibitors of Plasmodium falciparum (7G8) proliferation (AID 504316). Further: nearly all actives have a fitted effect of over 65% in size. A digest of the protocol: as §1
Experiment [5] in a line: qHTS for Inhibitors of Plasmodium falciparum (HB3) proliferation (AID 504318). Further: nearly all actives have a fitted effect of over 60% in size. Summed up:
as §1

Molecules are shown by their SMILES. Results filed as inconclusive are left out. The source made the active and inactive calls. Unless noted, the call rests on the fitted dose curve; in most records, active means well fitted curve in the direction sought with a large enough effect; inconclusive means small, poorly fitted or top-dose-only effect, or another doubt; inactive means no such curve, though single readings can be large; an effect the other way counts as inactive or inconclusive.
Potency means the concentration at half of the fitted maximal effect.

Atrial natriuretic peptide receptor 1 (Homo sapiens), sequence (P16066 whole entry, looked up): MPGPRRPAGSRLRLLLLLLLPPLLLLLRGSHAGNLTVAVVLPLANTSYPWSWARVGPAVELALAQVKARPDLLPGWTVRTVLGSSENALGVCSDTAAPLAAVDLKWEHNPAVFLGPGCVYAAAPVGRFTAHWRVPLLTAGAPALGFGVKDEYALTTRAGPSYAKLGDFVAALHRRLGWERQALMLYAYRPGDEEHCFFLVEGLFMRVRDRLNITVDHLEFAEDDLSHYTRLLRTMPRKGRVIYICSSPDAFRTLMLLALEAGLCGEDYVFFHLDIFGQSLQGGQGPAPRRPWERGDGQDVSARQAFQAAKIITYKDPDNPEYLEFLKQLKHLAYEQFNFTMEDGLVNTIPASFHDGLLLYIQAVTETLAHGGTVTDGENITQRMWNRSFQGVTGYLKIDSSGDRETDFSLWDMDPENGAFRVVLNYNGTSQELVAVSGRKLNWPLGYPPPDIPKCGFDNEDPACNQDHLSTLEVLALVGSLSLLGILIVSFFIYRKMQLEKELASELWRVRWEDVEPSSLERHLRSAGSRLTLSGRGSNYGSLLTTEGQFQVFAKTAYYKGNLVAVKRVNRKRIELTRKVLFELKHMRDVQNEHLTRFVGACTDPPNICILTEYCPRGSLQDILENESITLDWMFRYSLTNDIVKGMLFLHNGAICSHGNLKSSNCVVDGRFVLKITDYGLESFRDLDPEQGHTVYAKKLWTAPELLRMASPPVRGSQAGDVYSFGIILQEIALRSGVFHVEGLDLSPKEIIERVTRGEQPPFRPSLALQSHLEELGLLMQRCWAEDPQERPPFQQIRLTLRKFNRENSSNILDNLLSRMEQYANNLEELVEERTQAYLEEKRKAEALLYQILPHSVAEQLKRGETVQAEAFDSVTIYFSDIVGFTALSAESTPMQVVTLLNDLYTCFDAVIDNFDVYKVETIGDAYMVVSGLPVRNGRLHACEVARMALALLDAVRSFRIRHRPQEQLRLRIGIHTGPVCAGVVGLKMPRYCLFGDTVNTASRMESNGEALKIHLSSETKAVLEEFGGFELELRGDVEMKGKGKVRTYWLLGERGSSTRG

Take `COC(=O)C1=C(C(=O)OC)[C@@H]2N(C)c3ccccc3[C@@]23CCC(=O)N(Cc2ccc4c(c2)OCO4)C3=N1`: the Potency entry in experiment [1], in experiment [2] and in experiment [3] was “inactive” each time.

As to `C[C@@H]1CC[C@H]2C(=O)N(Cc3cccc([N+](=O)[O-])c3)C[C@H](O)CN2[C@@H]1c1cccc(Br)c1`, the Potency entry in experiment [1], in experiment [2] and in experiment [3] was “inactive” throughout.

On to `COc1cc2c(c(OC)c1OC)[C@@]1(c3ccccc3)CCCC[C@H]1[C@@H]2NC(=O)C(F)(F)F`, for which the Potency entry in experiment [1], in experiment [2] and in experiment [3] was “inactive” in each case.

For the molecule `C=C(CCN1C=C(C(=O)OCC)C(c2ccccc2)NC1=O)c1ccc(Cl)cc1` (configuration not stated), the Potency result in experiment [1], in experiment [2] and in experiment [3] was “inactive” throughout.

For the molecule `C=C(C(=O)C(C)(C)O)C(O)c1ccc([N+](=O)[O-])cc1` (configuration not stated), the Potency entry in experiment [1], in experiment [2] and in experiment [3] was “inactive” each time.

As for `C[C@@H]1CC2=CCCC2[C@]2(O1)C(=O)Nc1cccc(Br)c12` (some centres not stated), the Potency entry in experiment [1], in experiment [2] and in experiment [3] was “inactive” each time.

With `C=CCN1C(=O)[C@]2(O[C@H](C)CC3=CCCC32)c2c(Br)cccc21` (some centres not stated), the Potency result in experiment [1], in experiment [2] and in experiment [3] was “inactive” throughout.

`CCN1C(=NCc2cccc(C(F)(F)F)c2)NC(c2cccc(C(F)(F)F)c2)C(C(=O)OC)=C1C` (configuration not stated): the Potency in experiment [1] is 95.3 nM (active); in experiment [2] it was 757 nM (active). In experiment [3], the Potency result was “inactive”.

As for `COc1ccc2c(c1)O[C@@H](c1ccc3c(c1)OCO3)[C@H](OC(=O)NCCOc1ccccc1)C2=O`, the Potency result in experiment [1], in experiment [2] and in experiment [3] was “inactive” in each case.

For the molecule `CC1=C[C@@H](COCc2ccccc2)O[C@@]2(C1)C(=O)N(CC1CC1)c1ccccc12`, the Potency entry in experiment [1], in experiment [2] and in experiment [3] was “inactive” in each case.

As for `CC(C)=CCCC(C)=CCON=C1C[C@@H](O)[C@@H](O)[C@@H]2[C@H]3C(=O)N(Cc4ccccc4)C(=O)[C@@H]3CC[C@@H]12`, the Potency entry in experiment [1], in experiment [2] and in experiment [3] was “inactive” in each case.

Turning to `CCc1cc2c(nc1CC)CCN(CCC(C)=NO[C@@H]1O[C@H](COC(C)=O)[C@@H](OC(C)=O)[C@H](OC(C)=O)[C@@H]1OC(C)=O)C2`, the Potency entry in experiment [1], in experiment [2] and in experiment [3] was “inactive” in each case.

In the case of `CC12C=C(C=CCCc3ccco3)C(C)(C1)[C@H](CCc1ccco1)CC2=O` (some centres not stated), the Potency entry in experiment [1], in experiment [2] and in experiment [3] was “inactive” throughout.

Consider `COC(=O)C1=C(C(=O)OC)[C@@H]2N(Cc3ccccc3)c3ccccc3[C@@]23C[C@@H](C(=O)OC)N(C(=O)NCc2ccccc2)C3=C1`, for which the Potency entry in experiment [1], in experiment [2] and in experiment [3] was “inactive” each time.

For `CC=Cc1cc2ccccc2c2c(C(=O)OC)c(C(=O)OC)c(C(=O)OC(C)(C)C)n12`, the Potency entry in experiment [1], in experiment [2] and in experiment [3] was “inactive” throughout.

For the molecule `CCc1cc2c(nc1CC)CCN(CCC(C)=NOCC[C@@H]1C=C[C@H](OC(C)=O)[C@@H](COC(C)=O)O1)C2`, the Potency result in experiment [1], in experiment [2] and in experiment [3] was “inactive” each time.

Take `COc1cccc2c1[C@H](C=Cc1ccccc1)[C@@H]([C@H](O)CN=[N+]=[N-])OC2`: the Potency result in experiment [1], in experiment [2] and in experiment [3] was “inactive” in each case.

As for `C[C@H](NC(=O)N1CCc2nc(COc3ccccc3)c3c(c2C1)CO[C@@H](C)C3)c1ccccc1`, the Potency entry in experiment [1], in experiment [2] and in experiment [3] was “inactive” in each case.

Regarding `Cc1cc2c(c(=O)n1Cc1ccccc1)[C@H]1O[C@](CCCCN3C(=O)c4ccccc4C3=O)(Cc3cc(C#N)ccc31)O2`, the Potency result in experiment [1], in experiment [2] and in experiment [3] was “inactive” in each case.

Regarding `C=C[C@@H](C)[C@](C)(O)c1ccccc1`, the Potency in experiment [4] was 1510 nM (active). The Potency result in experiment [2] and in experiment [3] was “inactive” each time.

In the case of `C[C@H]1[C@@H](C(=O)N2CCCC2)CC(=NOCc2ccccc2)C(=NOCc2ccccc2)C[C@H]1c1ccccc1`, the Potency is 478 nM (active) in experiment [4] and 1690 nM (active) in experiment [5]. Also, the Potency entry in experiment [2] and in experiment [3] was “inactive” throughout.

With `CCc1cc2c(nc1CC)CCN(CCC(C)=NO[C@H](C)c1cn([C@H](CO)Cc3ccccc3)nn1)C2`, in experiment [4], the Potency was 1510 nM (active). The Potency result in experiment [2] and in experiment [3] was “inactive” in each case.

On to `COCc1cc2cc3c(cc2c2c(C(=O)OC)c(C(=O)OC)c(C(=O)OC(C)(C)C)n12)OCO3`, for which the Potency in experiment [4] is 1510 nM (active); in experiment [3], 3350 nM (active). For the same molecule, the Potency result in experiment [2] is “inactive”.

For the molecule `CCN(CC)CCCN1C(=O)C2=C(C1=O)C1N(C)c3ccccc3[C@@]13C[C@@H](CO)N(C(=O)CCC(=O)OC)C3=N2` (some centres not stated), the Potency result in experiment [4], in experiment [5], in experiment [2] and in experiment [3] was “inactive” in each case.

Regarding `C=CCNC(=O)N1CCc2nc(-c3ccc(OC)cc3C)c3c(c2C1)CO[C@@H](c1ccccc1)C3`, the Potency in experiment [4] is 1510 nM (active). In addition, the Potency entry in experiment [2] and in experiment [3] was “inactive” each time.

Take `COc1ccc([C@]23Cc4cc(OC)c(OC)cc4[C@H](O2)C2=C(CCCC2=O)O3)cc1`: the Potency in experiment [4] was 1510 nM (active). Further, the Potency entry in experiment [2] and in experiment [3] was “inactive” in each case.

In the case of `CCCC[C@]12Cc3cc(C#N)ccc3[C@H](O1)c1c(cc(C)n(Cc3ccccc3)c1=O)O2`, the Potency in experiment [4] is 1690 nM (active). For the same molecule, the Potency result in experiment [2] and in experiment [3] was “inactive” each time.

Consider `c1ccc(C2NCCc3c2[nH]c2ccccc32)cc1` (configuration not stated), for which the Potency result in experiment [4], in experiment [5], in experiment [2] and in experiment [3] was “inactive” each time.
